Assay outcomes deposited in PubChem BioAssay by National Center for Advancing Translational Sciences (NCATS).
Only some compounds are listed: those with a hit (about 17% of all), similar ones and a draw of the others.
TDP1 cell noCPT – qHTS for Inhibitors of human tyrosyl-DNA phosphodiesterase 1 (TDP1): qHTS in cells in absence of CPT. DT40 Tdp1-/- hTDP1 cells, no CPT, ATP luminescence, 48 h. AID 686978, 2013. 420,000 tested, 15% active. Potency, µM (series often up to 46.2 µM), for the others: at the top dose activity change, negative = growth inhibition, hits mostly inhibitors; further: on the % scale 0 is the no-effect control and ±100 the full control effect; nearly all actives have a fitted effect of over 55% in size
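Camptothecin absent (DMSO only). Human TDP1-complemented DT40 knockout cells, 400 cells/well, 37 °C for minimum 48 hr; ATP measured via CellTiter-Glo, 30 min dark incubation, luminescence.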
TGFb inhibitor – TGF-b pathway inhibition | HepG2 CAGA-GFP TGF-b/SMAD3 reporter, GFP fluorescence, 18 h; TGF-beta stimulated, 500 pg/mL final | Potency, µM (doses to about 46.1 µM), for the others: top-dose activity, negative = inhibition, most hits filed as inhibitors | 410,000 tested, 1.2% active; further: on the % scale 0 is the no-effect control and ±100 the full control effect; nearly all actives have a fitted effect of over 65% in size
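TGF-beta reporter screen: HEPG2 CAGA-GFP, 1% FBS, 500 pg/mL TGF-beta final, 18 h; per-cell GFP summed per well; curves fitted and categorized by class.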
TDP1 cell CPT – growth inhibition of DT40 Tdp1-/-;hTDP1 cells with camptothecin (screen for TDP1 inhibitors) | chicken DT40 Tdp1-/-;hTDP1 cells + 20 nM CPT, ATP luminescence, 48 h | Potency, µM (top dose mostly 46.2 µM), for inactives: at the top dose activity change, negative = growth inhibition, usual class: inhibitors | 420,000 tested, 12% active | AID 686979; further: on the % scale 0 is the no-effect control and ±100 the full control effect; nearly all actives have a fitted effect of over 55% in size
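Cell growth measured by CellTiter-Glo luminescence after a minimum 48 h, 37 C compound exposure with 20 nM CPT in Tdp1-knockout DT40 cells stably expressing hTDP1, seeded 400/well; qHTS titration format.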
S2 tox – reduces viability in counter-screen for ATXN expression inhibitors. S2 cells (HEK-293 line with an ATXN2-luciferase reporter) viability, CellTiter-Fluor protease fluorescence, 24 h. Potency, µM (series often up to 56.7 µM), hits mostly cytotoxic. 400,000 tested, 0.49% active; further: nearly all actives have a fitted effect of over 40% in size
HepG2 tox – counter-screen for TGF-b inhibitors: cytotoxicity in HepG2 cells | HepG2 CAGA-GFP viability, ATP luminescence, 18 h | Potency, µM (titrated, usually from 46.1 µM), inactives show at the top dose activity change, negative = cytotoxicity, most hits filed as cytotoxic | 410,000 tested, 0.76% active
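HepG2 CAGA-GFP cells (1000/well, DMEM with 1% FBS) received compound, then TGF-beta at 500 pg/mL final, and were incubated 18 hours at 37 degrees C. Viability was read by CellTiter-Glo luminescence. Media-only wells were set as complete cell-killing and DMSO as no toxicity.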
ATXN2 expr inh – reduces ATXN2 reporter expression in HEK-293 cells; HEK-293 ATXN2-luciferase reporter, luminescence, 24 h; Potency, µM (titrated, usually from 57 µM), for inactives: top-dose activity change, negative = inhibition, usual class: inhibitors; 360,000 tested, 0.72% active; AID 1745845; further: on the % scale 0 is the no-effect control and ±100 the full control effect; nearly all actives have a fitted effect of over 55% in size
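ATXN2-luciferase reporter cells (luciferase flanked by upstream and downstream ATXN2 gene portions) were treated 24 h at 37 °C with compounds at up to 57 uM. SteadyGlo luminescence gave expression; GF-AFC fluorescence gave viability.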
* = called active by the depositor; i = inactive; ? = inconclusive; . = no result shown; [ ] = another dose, or the depositor's remark. The call rests on the fitted dose curve; in most records, active means well fitted curve in the direction sought with a large enough effect; inconclusive means small, poorly fitted or top-dose-only effect, or another doubt; inactive means no such curve, though single readings can be large; an effect the other way counts as inactive or inconclusive. Potency means the concentration at half of the fitted maximal effect.

SMILES | TDP1 cell noCPT | TGFb inhibitor | TDP1 cell CPT | S2 tox | HepG2 tox | ATXN2 expr inh
COc1cc(Cl)cc(/C=C/c2ccc3ccccc3n2)c1OC(C)=O | ? | -6% | ? | i | -67% | 75%
CC(C)c1ccc(-c2c(C#N)c(N)nc(SCC(=O)N3CCCCC3)c2C#N)cc1 | ? | ? | 9.2µM* | ? | -4% | ?
CN1C(=O)CCS(=O)(=O)C1c1ccc(Cl)c(Cl)c1 (stereo not drawn) | -1% | 2% | -5% | i | -5% | .
COc1ccc2nc(SCC(=O)NC3CCCC3)c(C)cc2c1 | 16µM* | ? | 16µM* | i | 0% | -22%
Fc1ccc(Cn2c(-c3cscn3)nc3ccccc32)c(Cl)c1 | ? | 2% | ? | i | -19% | -19%
Cn1c(=O)n(CC(=O)Nc2ccccc2)c2ccccc21 | -19% | -1% | -16% | i | 0% | 7%
C(=N\Nc1nc(Nc2ccccc2)nc(Nc2ccccc2)n1)/c1ccncc1 | -21% | ? | ? | i | 13µM* | -9%
CC(=O)Nc1ccc(/C=C2\C=C(C(O)c3ccc(NC(C)=O)cc3)c3ccccc32)cc1 (stereo not drawn) | 10µM* | ? | 20µM* | . | -52% | .
C[C@H]1CN([C@@H](C)CO)C(=O)c2cc(Br)cnc2O[C@H]1CN(C)C(=O)C1CC1 | 15% | 8% | 6% | ? | -10% | 2%
CC1(C(=O)Nc2ccc3c(c2)OCCO3)CCN1C(=O)c1ccccc1CCc1ccccc1 (stereo not drawn) | ? | 6% | 29µM* | ? | -2% | -15%
Cc1cccc(-n2c(SCC(=O)Nc3ccccc3C)nc3c(oc4ccccc43)c2=O)c1 | 5.2µM* | 0% | 7.3µM* | . | -19% | .
Cc1ccc(-n2c(SCC(=O)N3CCCc4ccccc43)nnc2-c2cccnc2)c(C)c1 | 23µM* | -5% | ? | i | 0% | -13%[11.3 µM]
Cc1ccccc1NN=Nc1nc2c([nH]1)c(=O)n(C)c(=O)n2C | -19% | -2% | -17% | i | -3% | 1%
COc1ccc(Cl)cc1NC(=O)CN(C)C(=O)c1ccc(N2CCCCC2)c([N+](=O)[O-])c1 | 16µM* | -61% | 9.2µM* | i | -23% | 10%
CCOC(=O)C1=CCN(S(=O)(=O)c2ccccc2Cl)C1c1cccc(Br)c1 (stereo not drawn) | ? | ? | ? | ? | -25% | -31%
Cc1ccc(-c2c(CC(=O)O)c(C)nc3sc4c(c23)CCCC4)cc1 | 2% | -8% | 8% | i | -2% | 1%
O=C(N/N=C/c1ccc[nH]1)c1ccccc1OCc1ccc(F)cc1 | 2% | -2% | -6% | i | 25% | 0%
Cc1[nH]n(C2=NCCS2)c(=O)c1N=Nc1cccc(C(F)(F)F)c1 | 2.6µM* | ? | 3.7µM* | ? | -13% | ?
C/C(=N\NC(=O)CSCc1ccc([N+](=O)[O-])cc1)c1ccccc1O | 3.7µM* | ? | 5.2µM* | ? | -18% | 18µM*
Cc1cc(C(=O)CSc2nnc(NCc3ccccc3)s2)c(C)n1C | 13µM* | -7% | 10µM* | ? | -6% | -13%
O=C(C1CCN(S(=O)(=O)c2cccc3nonc23)CC1)N1CCN(c2cccc(Cl)c2)CC1 | 15µM* | ? | 26µM* | ? | -7% | -17%
O=c1[nH]c(=O)n(C2CCCO2)cc1F (stereo not drawn) | 1% | 0% | 1% | i | 1% | 5%
CC(=O)Nc1ccccc1-c1nc2cc(C#N)c(C#N)cc2[nH]c1=O | 21µM* | ? | 21µM* | i | -42% | .
OCC[C@@H]1C[C@H](O)[C@@H](O)[C@@]2(CCCCO2)O1 | -2% | ? | -21% | i | 2% | 4%
